Laboratory results as given in PubChem BioAssay (NCATS).
Inconclusive results are not listed. Unmarked numbers belong to inactive results. Calls of active or inactive are those of the source. The call rests on the fitted dose curve; in most records, active means well fitted curve in the direction sought with a large enough effect; inconclusive means small, poorly fitted or top-dose-only effect, or another doubt; inactive means no such curve, though single readings can be large; an effect the other way counts as inactive or inconclusive.

Columns and labels:
[1] = Viability qHTS for spleen associated tyrosine kinase inhibitor (SYKi) drug resistant MV4-11 cells (AID 1963824); conditions: SYKi-resistant MV4-11 viability, CellTiter-Glo, 72 h; series mostly up to 45 µM; further: nearly all actives have a fitted effect of over 35% in size
Outline: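 SYK-inhibitor-resistant MV4-11 AML cells were seeded at 500 per well onto compound and cultured 72 hours (37 °C, 5% CO2). CellTiter-Glo was then added, and after 10 min at room temperature, luminescence gave viability.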

[2] = Cellular viability qHTS for adrenocortical cancer (ACC) cell line SW-13 (AID 1963989); conditions: SW-13 ACC cells viability, CellTiter-Glo, 48 h; activity (max response): hits give low values; further: nearly all actives have a fitted effect of over 65% in size;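 on activity (max response): cells grown in serum-free medium with ITS supplement; on the % scale 0 is the no-effect control and ±100 the full control effect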
Outline: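 48 h treatment, SW-13 in ITS/DMEM serum-free; doses up to 46 uM; readout CellTiter-Glo luminescence; curve fit four-parameter logistic.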

[3] = Cellular viability qHTS for adrenocortical cancer (ACC) cell line NCI-H295R (AID 1963990); conditions: CellTiter-Glo ATP luminescence, 48 h; series mostly up to 46.1 µM; further: nearly all actives have a fitted effect of over 60% in size
Outline: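 Compound titrations (up to 46 uM final) are applied to NCI-H295R cultures for 48 h at 37C. Viable cell number is estimated by CellTiter-Glo signal, normalised to DMSO and doxorubicin controls.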
Potency means the concentration at half of the fitted maximal effect.

Compound	Potency [1]	activity (max response) [2]	Potency [3]	Potency [2]
CC(=O)Oc1cc(C(C)C)c(OCCN(C)C)cc1C	inactive	12.6%	inactive	–
O=C(NOCCO)c1cc(CN2OCCCC2=O)c(F)c(F)c1Nc1ccc(I)cc1F	65.1 nM (active)	–	25100 nM (active)	7080 nM (active)
CCC(C(=O)OCCN(CC)CC)c1ccccc1 (stereo unspecified)	inactive	4.88%	inactive	–
CNC(=O)Cn1cc(-c2ccc3c(c2)C(F)CC32NC(=O)N(CC(=O)N(Cc3ccc(F)cc3)[C@@H](C)C(F)(F)F)C2=O)cn1 (stereo partly specified)	132 nM (active)	8.67%	inactive	–
CN(C)C/C=C/C(=O)Nc1ccc(C(=O)N2CCC[C@@H](Nc3ncc(Cl)c(-c4c[nH]c5ccccc45)n3)C2)cc1	93.4 nM (active)	–	10000 nM (active)	251 nM (active)
COc1ccc2cc(C=O)ccc2c1	inactive	8.85%	inactive	–
Nc1ccc(S(=O)(=O)NCc2ccccc2)cc1	inactive	-7%	inactive	–
